SRC1 inh – inhibits human SRC1 coactivator. Q15788. HEK293 GAL4-SRC1 luciferase reporter, luminescence. inhibition, % at 3.6 µM. hit rate 0.12% among 360,000;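 active means inhibition above the campaign mean plus 3 SD, with each screening campaign given its own cutoff, cut at about 60% in these data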;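 further: 0% = DMSO treated cells and 100% = gossypol at 36 µM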
GalR3 antag – human GalR3 antagonism; O60755; HEK293 GalR3-CNG cAMP membrane potential fluorescence; galR3 body fused to GalR1 C-terminus; inhibition, % at 3 µM; hit rate 0.44% among 360,000;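 active means inhibition above the screen-wide average plus 3 SD, cut at about 13% in these data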;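 further: forskolin and galanin both at EC90 stimulate the cells; cAMP rise reported by CNG channel membrane potential dye signal; 0% = forskolin plus galanin with DMSO and 100% = forskolin alone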
NR5A2 inv ag – inverse agonists of human LRH-1 (NR5A2). HEK293T StAR-luciferase reporter, LRH-1 transfected, 24 h. inhibition, % at 3.6 µM. AID 602396. O00482. hit rate 0.13% among 360,000;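 active means inhibition above the mean inhibition of all tested compounds plus 3 SD, cut at about 73% in these data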;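 further: 0% = DMSO wells and 100% = reporter-only cells lacking LRH-1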
Target sequence (O00482 whole entry, looked up): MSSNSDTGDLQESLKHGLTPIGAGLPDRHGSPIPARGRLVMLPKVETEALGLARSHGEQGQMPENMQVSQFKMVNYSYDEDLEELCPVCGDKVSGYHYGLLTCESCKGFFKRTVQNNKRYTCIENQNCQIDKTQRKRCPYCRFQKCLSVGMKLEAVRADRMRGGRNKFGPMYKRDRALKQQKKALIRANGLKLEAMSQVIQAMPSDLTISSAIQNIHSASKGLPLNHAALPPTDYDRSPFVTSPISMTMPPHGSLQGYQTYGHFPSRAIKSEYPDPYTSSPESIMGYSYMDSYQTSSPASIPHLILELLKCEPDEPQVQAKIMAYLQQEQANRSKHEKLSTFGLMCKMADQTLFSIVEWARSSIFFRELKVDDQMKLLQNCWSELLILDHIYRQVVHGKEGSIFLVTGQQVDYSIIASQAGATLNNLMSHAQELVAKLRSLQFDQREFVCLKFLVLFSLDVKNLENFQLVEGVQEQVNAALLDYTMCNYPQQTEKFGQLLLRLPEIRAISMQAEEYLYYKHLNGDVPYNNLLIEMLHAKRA
NCOA2 inhibitor – human SRC2 (NCOA2) inhibition. HEK293 GAL4-SRC2 luciferase reporter, luminescence. inhibition, % at 9 µM. hit rate 0.17% among 370,000. AID 651957;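 active means inhibition above the mean inhibition of all tested compounds plus 3 SD, set per campaign, cut at about 52% in these data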;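 further: 0% = DMSO treated cells and 100% = cells given Gossypol at 36 µM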
COUP-TFII inh – inhibitors of human COUP-TFII (NR2F2). P24468. HEK293T NGFI-A luciferase reporter, luminescence. inhibition, % at 8.6 µM. hit rate 0.7% among 370,000;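 active means inhibition above a per-plate cutoff, mean inhibition of test wells between control levels plus 3 SD, cut at about 38% in these data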;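 further: cells cotransfected with COUP-TFII expression vector driving the NGFI-A reporter; 0% = median of COUP-TF2 test wells and 100% = reporter-only cells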
SRC3 inh – inhibitors of human steroid receptor coactivator 3 (SRC3); Q9Y6Q9; HEK293 GAL4-SRC3 luciferase reporter, luminescence; inhibition, % at 3.6 µM; hit rate 0.17% among 360,000;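 active means inhibition above a per-campaign cutoff, the mean of all compounds plus 3 SD, cut at about 60% in these data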;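 further: 0% = DMSO-treated cells and 100% = gossypol-treated cells at 36 µM; higher means less SRC3-driven luciferase light from the GAL4 reporter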
GalR3 conf – confirmation of human galanin receptor 3 antagonists. shares compounds with GalR3 antag. hit rate 59% among 1,600. AID 652245. HEK293 GalR3 CNG cAMP biosensor, membrane potential fluorescence; galR3 fused to GalR1 carboxy tail; challenged with forskolin and galanin at EC90. inhibition, % at 3 µM;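 active means inhibition above the primary screen's cutoff, the mean inhibition of all screened compounds plus 3 SD, cut at about 13% in these data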;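 further: 0% = forskolin plus galanin and 100% = forskolin alone with DMSO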
HEK-CNG parental – acts as nonspecific agonist in parental HEK-CNG cells; shares compounds with GalR3 antag; HEK293-CNG parental cells, cAMP membrane potential fluorescence; normalised: DMSO wells 0%, forskolin wells 100%; activation, % at 3 µM; hit rate 10% among 1,600; in the data active means activation above about 1.3%
Gal4-VP16 ctr – inhibits VP16 reporter, flagging COUP-TFII antagonist hits | shares compounds with COUP-TFII inh | HEK293 Gal4-VP16 luciferase reporter, luminescence | inhibition, % at 8.5 µM | hit rate 25% among 2,500; in the data active means inhibition above about 13%
COUP-TFII conf – confirmation of human COUP-TFII (NR2F2) inhibitors; shares compounds with COUP-TFII inh; HEK293 NGFI-A luciferase reporter, luminescence; inhibition, % at 8.5 µM; hit rate 45% among 2,500; AID 687008;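 active means mean inhibition over three repeats above a set limit taken from the earlier primary screen, cut at about 38% in these data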;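 further: 100% = cells given the luciferase reporter alone without the COUP-TF2 vector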
Active calls of the source: *; nt = not tested or not shown; ! = repeats disagree. This is a sample that favours compounds with a hit; in the whole collection about 1.1% have one here.

SMILES	SRC1 inh	GalR3 antag	NR5A2 inv ag	NCOA2 inhibitor	COUP-TFII inh	SRC3 inh	Gal4-VP16 ctr	COUP-TFII conf	others
CCOC(=O)[C@@]12CN(C(=O)OC(C)(C)C)CC=C1N(Cc1ccc(OC)cc1)C(=O)[C@H]2CC(=O)NCCCOC	nt	nt	nt	12	15	nt	nt	nt
Cc1cc2c(NCCc3ccccc3)ncnc2s1	-26	97*	-53	7	50*	-41	-133	29	GalR3 conf=98*;HEK-CNG parental=0
COC(=O)C[C@@H]1CC[C@@H]2[C@H](COc3ccc(NC(=O)c4ccc(F)c(F)c4)cc3C(=O)N2C)O1	nt	nt	nt	11	4	nt	nt	nt
CCN(CC)S(=O)(=O)c1ccc(NC(=O)c2ccc(N(C)S(C)(=O)=O)cc2)cc1	8	103*	36	22	68*	27	3	53*	GalR3 conf=104*;HEK-CNG parental=0
Cc1nn(-c2ccc(NC(=O)c3ccncc3)cc2)c(C)c1Cl	23	75*	29	8	67*	-10	-6	58*	GalR3 conf=109*;HEK-CNG parental=0
COc1ccccc1CNc1ncnc2sccc12	17	76*	31	25	62*	23	7	53*	GalR3 conf=104*;HEK-CNG parental=1
O=C1N(Cc2ccccc2)c2ccccc2C12CCCc1sc(CCc3ccccc3)nc12 (configuration not stated)	nt	nt	nt	5	4	nt	nt	nt
Cc1ccc(S(=O)(=O)NC(=O)COc2ccccc2)cc1	5	nt	-1	-3	7	-1	nt	nt	GalR3 conf=2;HEK-CNG parental=0
O=C1C(Cl)=C(NCCc2ccccc2)C(=O)c2ccccc21	-28	5	-1	-45	0	-67	nt	nt
Cc1nc2ccccc2n1Cc1ccc(Cl)cc1	-14	87*	47	27	61*	13	1	39*	GalR3 conf=109*;HEK-CNG parental=0
CN(CCc1ccccc1)C(=O)c1ccc2c(c1)ncn2C1CCCCC1	nt	nt	nt	-1	-3	nt	nt	nt
Cc1cccc(-n2ncc3c2CCCC3NC(=O)c2ccncc2)c1C (configuration not stated)	31	90*	49	5	64*	18	2	49*	GalR3 conf=111*;HEK-CNG parental=-1
CCCN(CCC)C1=CC(=[N+]2CCCC2)CC(C)(C)C1	61*	24*	72	39	53*	55	11	43*
O=S(=O)(c1ccc2c(c1)OCCO2)N1CCN(c2ncnc3sccc23)CC1	4	100*	36	38	70*	27	3	53*	GalR3 conf=111*;HEK-CNG parental=0
Cc1cc(CN(C)C(=O)c2cc(COc3ccc4ncccc4c3)on2)on1	-5	37*	22	8	55*	17	2	43*	GalR3 conf=69*;HEK-CNG parental=0
Cc1oc(-c2ccc(Cl)cc2)nc1CN1CCCC(C(=O)N2CCN(C(=O)c3ccco3)CC2)C1 (configuration not stated)	12	84*	28	12	74*	27	14*	63*	GalR3 conf=101*;HEK-CNG parental=1
C#CCN(C)S(=O)(=O)c1ccc(N2CCCC2)cc1Br	nt	nt	nt	18	-8	nt	nt	nt
CCOC(=O)N1C(=O)C[C@](Sc2ccc(OC)cc2)(C(=O)N2CCN(c3ncccn3)CC2)[C@H]1c1ccc(OC)cc1	nt	nt	nt	7	-5	nt	nt	nt
O=C1CCCN2N=C(SCC(=O)Nc3cccc(C(F)(F)F)c3)SC2=N1	20	-1	27	26	53*	18	0	50*
Nn1c(SCC(=O)Nc2ccc(OCc3ccccc3)cc2)nnc1-c1cc(-c2ccccc2)n[nH]1	nt	nt	nt	7	-18	nt	nt	nt
CC(CCCC(C)(C)O)NC(=O)c1cc(COc2ccc3ncccc3c2)on1 (configuration not stated)	18	15*	34	23	60*	24	10	48*	GalR3 conf=50*;HEK-CNG parental=0
O=C(Nc1nc(-c2ccccc2)cs1)c1ccccc1NS(=O)(=O)c1ccc(F)cc1	44	17*	75*	25	55*	60	-4	32	GalR3 conf=77*;HEK-CNG parental=-1
O=C(CN1CCN(C(=O)CNC(=O)c2ccc3c(c2)OCO3)CC1)Nc1ccccc1Cl	-15	4	2	16	-14	-7	nt	nt
COc1ccc(-c2nsc3c(N4CCCCC4)ncnc23)cc1	54	3	40	33	57*	43	3	63*
CC(=O)Nc1ccc(OCC(=O)Nc2ccc(Cl)c(S(=O)(=O)N3CCOCC3)c2)cc1	26	31*	35	34	65*	28	7	44*	GalR3 conf=92*;HEK-CNG parental=-1
SMILES	SRC1 inh	GalR3 antag	NR5A2 inv ag	NCOA2 inhibitor	COUP-TFII inh	SRC3 inh	Gal4-VP16 ctr	COUP-TFII conf	others
COc1ccc(NC(=O)COC(=O)Cn2cnc3ccccc32)cc1	-9	-7	7	-23	5	21	nt	nt
CC1(C)CC(=O)c2sc(N3CCCCC3)nc2C1	-72	-2	-64	-41	-11	-119	nt	nt
Cc1ccc(Cn2ncc3c(N4CCN(Cc5ccc(Cl)cc5)CC4)ncnc32)cc1	22	53*	26	16	39*	20	11	51*	GalR3 conf=69*;HEK-CNG parental=1
Cc1ccc(OCc2nnc(SCC(=O)c3ccc4ccccc4c3)n2-c2ccc(Cl)cc2)cc1	nt	nt	nt	1	0	nt	nt	nt
O=C(Nc1ccc(-c2nc3ccccc3o2)cc1)c1ccc(N2C(=O)C3C4C=CC(C4)C3C2=O)cc1 (configuration not stated)	9	61*	8	8	41*	44	-20	40*	GalR3 conf=110*;HEK-CNG parental=-1
NC(=O)c1nnn(Cc2cc(Cl)c(C(=O)c3ccc(Cl)cc3)c(Cl)c2)c1N	nt	97*	34	7	55*	nt	5	54*	GalR3 conf=120*;HEK-CNG parental=-1
Cn1c(=O)c2c(nc(NCC3CCCO3)n2Cc2ccccc2)n(C)c1=O (configuration not stated)	-6	nt	9	-14	6	6	nt	nt	GalR3 conf=5;HEK-CNG parental=0
COc1cccc(N2CCN(c3ncnc4c3cnn4-c3ccc(C)cc3C)CC2)c1	44	67*	64	69*	97*	79*	27*	91*	GalR3 conf=97*;HEK-CNG parental=0
COc1ccc(CN(C)C(=O)c2ccc(OCC(=O)Nc3cccc(C(F)(F)F)c3)c(OC)c2)cc1	31	18*	37	31	64*	39	-2	48*	GalR3 conf=85*;HEK-CNG parental=0

Screens as filed in PubChem.
